Measured values reported in PubChem BioAssay (EPA / NIEHS).
Where a structure was tested more than once in an assay, its records may differ in their call. Active and inactive are the calls of the source. The calls were made as follows: active = hit-call score of the fitted dose curve at least 0.9, where 1 is the maximum; inactive = score below 0.9.

assay: ATG_M_19_CIS: Attagene CIS-FACTORIAL HepG2 Assay for M19 Transcription Factor (Internal Marker) (AID 2282939); conditions: HepG2 Attagene CIS-FACTORIAL M19 internal marker reporter; actives raise or lower the signal
Protocol: ATG_CIS is a cell-based, multiplexed-readout assay that uses HepG2, a human liver cell line, with measurements taken at 24 hours after chemical dosing in a 24-well plate.ATG_M_19_CIS is one of 52 assay component(s) measured or calculated from the ATG_CIS assay. It is designed to make measurements of mRNA induction, a form of inducible reporter, as detected with fluorescence intensity signals by Reverse transcription polymerase chain reaction (RT-PCR) and Capillary electrophoresis technology.Data from the assay component ATG_M_19_CIS was analyzed into 1 assay endpoint. This assay endpoint, ATG_M_19_CIS, was analyzed with bidirectional fitting relative to DMSO as the negative control and baseline of activity. Using a type of inducible reporter, measures of mRNA for gain or loss-of-signal activity can be used to understand the background control at the transcription factor-level as they relate to the gene . Furthermore, this assay endpoint can be referred to as a secondary readout, because this assay has produced multiple assay endpoints where this one serves a background control function. To generalize the intended target to other relatable targets, this assay endpoint is annotated to the background measurement intended target family, where the subfamily is internal marker.
Human liver HepG2 cells are transiently transfected with multiple reporter transcription units (MRTUs) in 6-well plates using FuGene 6 reagent (Roche; 3 ml FuGene/1 mg DNA). The MRTU constructs are regulated by a cis-regulating element (promoter). […] A major difference between the CIS and TRANS system is that in CIS activities of endogenous TFs are measured, whereas the TRANS assay evaluates changes in activities of exogenous, chimeric NR-Gal4 proteins. […] At the end of 24 hour incubation, total RNA was isolated using TriZol reagent (Invitrogen). The isolated RNA is then reverse-transcribed using oligo(dT) primer and Mo-MLV reverse transcriptase (Invitrogen) with DNAse I (Ambion) treatment for 30 min. The one-tenth of the produced cDNA was amplified by PCR using Taq DNA polymerase (Invitrogen) and two reporter sequence-specific primers. The PCR products were fluorescently labeled by primer extension with 6-arboxyfluorescein (6-FAM) 5'-labeled reporter sequence-specific primer (2 min at 95 C, 20 s at 68 C and 10 min at 72 C) and these products were digested with 5U of HpaI (New England Biolabs) for 2h at 37 C. The fragments were purified using Qiaquick PCR columns (Qiagen), analyzed on an ABI 3130xL genetic analyzer (Applied Biosystems) with peak positions identified by using a set of X-rhodamine (ROX)-labeled MapMarker1000 molecular weight standards (BioVentures). The raw capillary electrophoresis data was processed using Attagraph software (Attagene).

Structure (SMILES)	outcome	AC50
CC(N)=O	inactive	
c1ccc2occc2c1	inactive	
CCCCc1nc2cccnc2n1Cc1ccc(-c2ccccc2-c2nnn[nH]2)cc1	inactive	
COc1ccc(OC(F)(F)F)cc1CN[C@H]1CCCN[C@H]1c1ccccc1	inactive	
O=NO	inactive	
CCCCCCCCCCCCCCOS(=O)(=O)O	inactive	
CS(=O)(=O)c1ccc([C@@H](C[C@H]2CCC(=O)C2)C(=O)Nc2cnccn2)cc1Cl	inactive	
Oc1ccc(O)cc1	inactive	
CC(C)COC(=O)CCCCC(=O)OCC(C)C	inactive	
Cc1ccc(-c2cc(C(F)(F)F)nn2-c2ccc(S(N)(=O)=O)cc2)cc1	inactive	
Cc1c(C)c2c(c(C)c1O)CCC(C)(COc1ccc(CC3SC(=O)NC3=O)cc1)O2 (stereo not given)	inactive	
O=[Si]=O	inactive	
N[C@@H](Cc1c[nH]c2ccccc12)C(=O)O	inactive	
CC(C)OC(=O)C(C)(C)Oc1ccc(C(=O)c2ccc(Cl)cc2)cc1	inactive	
CCCC[C@H]1CN(CC2CCOCC2)C(=O)OC12CCN(C1(C)CCN(C(=O)c3c(C)ncnc3C)CC1)CC2	inactive	
CCCC(=O)O	inactive	
NC(=Nc1ccccc1)Nc1ccccc1	inactive	
O=C1OC(c2ccc(O)cc2)(c2ccc(O)cc2)c2ccccc21	inactive	
CC(=O)O	inactive	
NCCOCCOCCN	inactive	

Structure (SMILES)	outcome	AC50
CC(C)c1cccc(C(C)C)c1NC(=O)NS(=O)(=O)c1cc(C(C)(C)O)co1	inactive	
O=C1c2c(O)cccc2Cc2cccc(O)c21	inactive	
C/C=C/C=C/C(=O)O	inactive	
CSc1ccc(Oc2ccc(S(N)(=O)=O)cc2CN(C)C)cc1C	inactive	
O=C(NS(=O)(=O)/C=C/c1cccs1)c1ccc(F)cc1Br	inactive	
CCCCC(CC)COP(=O)(OCC(CC)CCCC)OCC(CC)CCCC (stereo not given)	inactive	
O=C1O[C@H]([C@H](O)CO)C(O)=C1O	inactive	
CC(=O)O[C@]1(C(C)=O)CC[C@H]2[C@@H]3C=C(Cl)C4=CC(=O)[C@@H]5C[C@@H]5[C@]4(C)[C@H]3CC[C@@]21C	inactive	180 µM (active)
COc1ccc(C(=O)Nc2nc3ccccc3c(NCc3ccccc3)c2C#N)cc1	inactive	
CCOCCOCCO	inactive	
C=CCc1ccc(OC)c(OC)c1	inactive	
Nc1nc(Cl)nc2c1ncn2[C@H]1C[C@H](O)[C@@H](CO)O1	inactive	
CC1=C(C)S(=O)(=O)CCS1(=O)=O	inactive	
S=c1[nH]c2ccccc2s1	inactive	
CO[C@@H]1COCC[C@@H]1N[C@@H]1CC[C@@](C(=O)N2CCc3ncc(C(F)(F)F)cc3C2)(C(C)C)C1	inactive	
CN(C)CCCN1c2ccccc2Sc2ccc(Cl)cc21	inactive	
CC(C)c1cccc(C(C)C)c1	inactive	
COC(=O)CCCC(=O)OC	inactive	
CC(=O)OC1CC(C)OC(C)O1 (stereo not given)	inactive	
